Results taken from the supplement of paper PMC4466140.

Key:
Assay in all cases: SPOT peptide array binding signal intensity (averaged, normalized) (arbitrary units (background-subtracted, floor 0; scale differs between SH3 domains)); higher = stronger binding of the SH3 domain to the peptide
[1] = biological target: CaNbp2
Procedure, shortened: (§1)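 GST-SH3 fusions from four yeast species, purified on glutathione Sepharose, were incubated at 10 μg/ml overnight at 4°C on membranes of synthetic 15-mer peptides in which cysteines were replaced with serines. Binding signal is the normalized, background-subtracted spot intensity averaged over replicates, in domain-specific arbitrary units.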

[2] = biological target: CaRvs167
Procedure, shortened: as §1

[3] = biological target: CaRvs167-3
Procedure, shortened: as §1

[4] = biological target: CaSho1
Procedure, shortened: as §1

[5] = biological target: CaSla1-D1-D2
Procedure, shortened: as §1

[6] = biological target: CaSla1-D3
Procedure, shortened: as §1

[7] = biological target: ScAbp1
Procedure, shortened: as §1

[8] = biological target: ScBbc1
Procedure, shortened: as §1

[9] = biological target: ScBem1-D1
Procedure, shortened: as §1

[10] = biological target: ScBzz1-D1
Procedure, shortened: as §1

[11] = biological target: ScBzz1-D2
Procedure, shortened: as §1

[12] = biological target: ScCyk3
Procedure, shortened: as §1

[13] = biological target: ScFus1
Procedure, shortened: as §1

[14] = biological target: ScHof1
Procedure, shortened: as §1

[15] = biological target: ScHse1
Procedure, shortened: as §1

[16] = biological target: ScLsb1
Procedure, shortened: as §1

[17] = biological target: ScLsb2
Procedure, shortened: as §1

[18] = biological target: ScLsb3
Procedure, shortened: as §1

[19] = biological target: ScLsb4
Procedure, shortened: as §1

[20] = biological target: ScMyo3
Procedure, shortened: as §1

[21] = biological target: ScMyo5
Procedure, shortened: as §1

[22] = biological target: ScNbp2
Procedure, shortened: as §1

[23] = biological target: ScPex13
Procedure, shortened: as §1

[24] = biological target: ScRvs167
Procedure, shortened: as §1

[25] = biological target: ScSho1
Procedure, shortened: as §1

[26] = biological target: ScSla1-D1-D2
Procedure, shortened: as §1

[27] = biological target: ScSla1-D3
Procedure, shortened: as §1

[28] = biological target: SpAbp1-D1
Procedure, shortened: as §1

[29] = biological target: SpBbc1
Procedure, shortened: as §1

[30] = biological target: SpBzz1-D1
Procedure, shortened: as §1

[31] = biological target: SpBzz1-D2
Procedure, shortened: as §1

[32] = biological target: SpCyk3
Procedure, shortened: as §1

[33] = biological target: SpHof1
Procedure, shortened: as §1

[34] = biological target: SpHof1-2
Procedure, shortened: as §1

[35] = biological target: SpHof1-3
Procedure, shortened: as §1

[36] = biological target: SpHse1
Procedure, shortened: as §1

[37] = biological target: SpLsb1
Procedure, shortened: as §1

[38] = biological target: SpLsb4
Procedure, shortened: as §1

[39] = biological target: SpMyo1
Procedure, shortened: as §1

[40] = biological target: SpNbp2
Procedure, shortened: as §1

[41] = biological target: SpPex13
Procedure, shortened: as §1

[42] = biological target: SpRvs167
Procedure, shortened: as §1

[43] = biological target: SpSla1-D1-D2
Procedure, shortened: as §1

[44] = biological target: SpSla1-D3
Procedure, shortened: as §1

[45] = biological target: AgAbp1
Procedure, shortened: as §1

[46] = biological target: AgBbc1
Procedure, shortened: as §1

[47] = biological target: AgBem1-D1
Procedure, shortened: as §1

[48] = biological target: AgBzz1-D1
Procedure, shortened: as §1

[49] = biological target: AgBzz1-D2
Procedure, shortened: as §1

[50] = biological target: AgCyk3
Procedure, shortened: as §1

[51] = biological target: AgFus1
Procedure, shortened: as §1

[52] = biological target: AgHof1
Procedure, shortened: as §1

[53] = biological target: AgHse1
Procedure, shortened: as §1

[54] = biological target: AgLsb1
Procedure, shortened: as §1

[55] = biological target: AgLsb4
Procedure, shortened: as §1

[56] = biological target: AgMyo5
Procedure, shortened: as §1

[57] = biological target: AgNbp2
Procedure, shortened: as §1

[58] = biological target: AgRvs167
Procedure, shortened: as §1

[59] = biological target: AgSho1
Procedure, shortened: as §1

[60] = biological target: AgSla1-D1-D2
Procedure, shortened: as §1

[61] = biological target: AgSla1-D3
Procedure, shortened: as §1

[62] = biological target: CaAbp1-D1
Procedure, shortened: as §1

[63] = biological target: CaAbp1-D2
Procedure, shortened: as §1

[64] = biological target: CaBbc1
Procedure, shortened: as §1

[65] = biological target: CaBem1-D1
Procedure, shortened: as §1

[66] = biological target: CaBzz1-D1
Procedure, shortened: as §1

[67] = biological target: CaBzz1-D2
Procedure, shortened: as §1

[68] = biological target: CaCyk3
Procedure, shortened: as §1

[69] = biological target: CaFus1
Procedure, shortened: as §1

[70] = biological target: CaHof1
Procedure, shortened: as §1

[71] = biological target: CaHse1
Procedure, shortened: as §1

[72] = biological target: CaLsb1
Procedure, shortened: as §1

[73] = biological target: CaLsb4
Procedure, shortened: as §1

[74] = biological target: CaMyo5
Procedure, shortened: as §1

With IFLRISINFPLNYPN the “SPOT peptide array binding signal intensity” value [1] was 2110, the “SPOT peptide array binding signal intensity” value [2] was 750 and the “SPOT peptide array binding signal intensity” value [3] was 1500. For the same binder, the “SPOT peptide array binding signal intensity” value [4] was 2060, the “SPOT peptide array binding signal intensity” value [5] was 602 and the “SPOT peptide array binding signal intensity” value [6] was 1050. The “SPOT peptide array binding signal intensity” value [7] was 93.2, the “SPOT peptide array binding signal intensity” value [8] was 59.9 and the “SPOT peptide array binding signal intensity” value [9] was 194. The “SPOT peptide array binding signal intensity” value [10] was 558, the “SPOT peptide array binding signal intensity” value [11] was 2990 and the “SPOT peptide array binding signal intensity” value [12] was 127. The “SPOT peptide array binding signal intensity” value [13] was 5050, the “SPOT peptide array binding signal intensity” value [14] was 30.8 and the “SPOT peptide array binding signal intensity” value [15] was 3840. For the same binder, the “SPOT peptide array binding signal intensity” value [16] was 12.8, the “SPOT peptide array binding signal intensity” value [17] was 64 and the “SPOT peptide array binding signal intensity” value [18] was 1490. The “SPOT peptide array binding signal intensity” value [19] was 396, the “SPOT peptide array binding signal intensity” value [20] was 32.5 and the “SPOT peptide array binding signal intensity” value [21] was 114. The “SPOT peptide array binding signal intensity” value [22] was 2820, the “SPOT peptide array binding signal intensity” value [23] was 516 and the “SPOT peptide array binding signal intensity” value [24] was 223. For the same binder, the “SPOT peptide array binding signal intensity” value [25] was 6350, the “SPOT peptide array binding signal intensity” value [26] was 880 and the “SPOT peptide array binding signal intensity” value [27] was 344. The “SPOT peptide array binding signal intensity” value [28] was 211, the “SPOT peptide array binding signal intensity” value [29] was 238 and the “SPOT peptide array binding signal intensity” value [30] was 1240. The “SPOT peptide array binding signal intensity” value [31] was 97, the “SPOT peptide array binding signal intensity” value [32] was 35 and the “SPOT peptide array binding signal intensity” value [33] was 342. The “SPOT peptide array binding signal intensity” value [34] was 157, the “SPOT peptide array binding signal intensity” value [35] was 1040 and the “SPOT peptide array binding signal intensity” value [36] was 2240. The “SPOT peptide array binding signal intensity” value [37] was 33, the “SPOT peptide array binding signal intensity” value [38] was 625 and the “SPOT peptide array binding signal intensity” value [39] was 168. The “SPOT peptide array binding signal intensity” value [40] was 1680, the “SPOT peptide array binding signal intensity” value [41] was 1640 and the “SPOT peptide array binding signal intensity” value [42] was 239. For the same binder, the “SPOT peptide array binding signal intensity” value [43] was 68 and the “SPOT peptide array binding signal intensity” value [44] was 512.

For AATTSTPPLPRRRAT, the “SPOT peptide array binding signal intensity” value [45] was 73, the “SPOT peptide array binding signal intensity” value [46] was 800 and the “SPOT peptide array binding signal intensity” value [47] was no more than 0. The “SPOT peptide array binding signal intensity” value [48] was 188, the “SPOT peptide array binding signal intensity” value [49] was 53.5 and the “SPOT peptide array binding signal intensity” value [50] was 3. For the same binder, the “SPOT peptide array binding signal intensity” value [51] was 5, the “SPOT peptide array binding signal intensity” value [52] was 142 and the “SPOT peptide array binding signal intensity” value [53] was 21. The “SPOT peptide array binding signal intensity” value [54] was 464, the “SPOT peptide array binding signal intensity” value [55] was 5320 and the “SPOT peptide array binding signal intensity” value [56] was 12.5. For the same binder, the “SPOT peptide array binding signal intensity” value [57] was no more than 0, the “SPOT peptide array binding signal intensity” value [58] was 591 and the “SPOT peptide array binding signal intensity” value [59] was no more than 0. The “SPOT peptide array binding signal intensity” value [60] was 6, the “SPOT peptide array binding signal intensity” value [61] was no more than 0 and the “SPOT peptide array binding signal intensity” value [62] was 142. For the same binder, the “SPOT peptide array binding signal intensity” value [63] was 229, the “SPOT peptide array binding signal intensity” value [64] was 1600 and the “SPOT peptide array binding signal intensity” value [65] was 11. For the same binder, the “SPOT peptide array binding signal intensity” value [66] was 520, the “SPOT peptide array binding signal intensity” value [67] was 362 and the “SPOT peptide array binding signal intensity” value [68] was 60.5. The “SPOT peptide array binding signal intensity” value [69] was 68, the “SPOT peptide array binding signal intensity” value [70] was 8.75 and the “SPOT peptide array binding signal intensity” value [71] was no more than 0. For the same binder, the “SPOT peptide array binding signal intensity” value [72] was 8.5, the “SPOT peptide array binding signal intensity” value [73] was 5270 and the “SPOT peptide array binding signal intensity” value [74] was 8. For the same binder, the “SPOT peptide array binding signal intensity” value [1] was 94, the “SPOT peptide array binding signal intensity” value [2] was 700 and the “SPOT peptide array binding signal intensity” value [3] was 1. For the same binder, the “SPOT peptide array binding signal intensity” value [4] was 7, the “SPOT peptide array binding signal intensity” value [5] was 906 and the “SPOT peptide array binding signal intensity” value [6] was no more than 0. For the same binder, the “SPOT peptide array binding signal intensity” value [7] was 109, the “SPOT peptide array binding signal intensity” value [8] was 726 and the “SPOT peptide array binding signal intensity” value [9] was 3. The “SPOT peptide array binding signal intensity” value [10] was 10.5, the “SPOT peptide array binding signal intensity” value [11] was 9 and the “SPOT peptide array binding signal intensity” value [12] was 16. For the same binder, the “SPOT peptide array binding signal intensity” value [13] was no more than 0, the “SPOT peptide array binding signal intensity” value [14] was 9.75 and the “SPOT peptide array binding signal intensity” value [15] was 70. The “SPOT peptide array binding signal intensity” value [16] was 232, the “SPOT peptide array binding signal intensity” value [17] was 202 and the “SPOT peptide array binding signal intensity” value [18] was 6300. The “SPOT peptide array binding signal intensity” value [19] was 2060, the “SPOT peptide array binding signal intensity” value [20] was no more than 0 and the “SPOT peptide array binding signal intensity” value [21] was no more than 0. The “SPOT peptide array binding signal intensity” value [22] was 20, the “SPOT peptide array binding signal intensity” value [23] was 1080 and the “SPOT peptide array binding signal intensity” value [24] was 2000. For the same binder, the “SPOT peptide array binding signal intensity” value [25] was no more than 0, the “SPOT peptide array binding signal intensity” value [26] was 760 and the “SPOT peptide array binding signal intensity” value [27] was 11. The “SPOT peptide array binding signal intensity” value [28] was 16, the “SPOT peptide array binding signal intensity” value [29] was 104 and the “SPOT peptide array binding signal intensity” value [30] was 877. For the same binder, the “SPOT peptide array binding signal intensity” value [31] was no more than 0, the “SPOT peptide array binding signal intensity” value [32] was 9 and the “SPOT peptide array binding signal intensity” value [33] was 178. The “SPOT peptide array binding signal intensity” value [34] was 78.5, the “SPOT peptide array binding signal intensity” value [35] was 66.5 and the “SPOT peptide array binding signal intensity” value [36] was 8.25. The “SPOT peptide array binding signal intensity” value [37] was 712, the “SPOT peptide array binding signal intensity” value [38] was 4540 and the “SPOT peptide array binding signal intensity” value [39] was 113. For the same binder, the “SPOT peptide array binding signal intensity” value [40] was 1.5, the “SPOT peptide array binding signal intensity” value [41] was 3 and the “SPOT peptide array binding signal intensity” value [42] was 1970. The “SPOT peptide array binding signal intensity” value [43] was 15.5 and the “SPOT peptide array binding signal intensity” value [44] was no more than 0.
